Experimental data as given in the supplement of paper PMC3334620.
The full ranking holds about 33,000 sequences; the median of “E-score (-0.5 to 0.5)” is about -0.0014, and the highest 2% start at about 0.25. What follows is part of a selection rich in the highest values, with near analogues and random picks from the rest.

Biological target: T1, Cad1 (UniProt P24813)
T1 sequence: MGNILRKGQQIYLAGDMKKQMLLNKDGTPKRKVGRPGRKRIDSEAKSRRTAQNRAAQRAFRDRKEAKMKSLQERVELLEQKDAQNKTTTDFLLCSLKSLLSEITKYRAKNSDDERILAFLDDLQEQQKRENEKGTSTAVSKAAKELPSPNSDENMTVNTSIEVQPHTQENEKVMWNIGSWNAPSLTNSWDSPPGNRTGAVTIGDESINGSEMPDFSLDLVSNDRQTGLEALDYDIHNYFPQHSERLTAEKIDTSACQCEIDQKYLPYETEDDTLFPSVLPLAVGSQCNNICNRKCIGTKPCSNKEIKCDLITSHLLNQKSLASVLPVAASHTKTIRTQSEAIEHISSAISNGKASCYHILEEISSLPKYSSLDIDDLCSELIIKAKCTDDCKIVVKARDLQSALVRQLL
Assay: PBM E-score (8-mer binding enrichment) (E-score (-0.5 to 0.5)); higher = stronger / more preferred TF binding
Settings: protein concentration: 100 nM; construct: GST-full length
Method: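 Universal 'all 10-mer' protein binding microarrays (Agilent AMADID 015681) probed with GST-tagged S. cerevisiae TFs (full-length or DBD) made by in vitro transcription/translation (PURExpress), about 100-200 nM. Bound TF was detected with fluorescent anti-GST. Each ungapped 8-mer (which stands for itself and its reverse complement) is scored by the PBM enrichment score (E-score), a modified Wilcoxon-Mann-Whitney statistic from -0.5 to +0.5, computed with the Universal PBM Analysis Suite. Scale: above 0.35 generally sequence-specific binding.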

Sequence	PBM E-score
GCTAATAC	0.152
GTTATTAA	0.291
GGTGCAGA	-0.217
ATGACATA	0.267
GATAACTA	0.1
CTCGTAAG	0.264
CCTAGGCA	-0.0995
AATCAGCA	0.258
TGCAGAAA	0.114
GAATCGTA	0.0597
CTGACCAA	0.276
CGATCCCG	-0.265
ATCCGTTC	0.229
ATTACGTA	0.392
AAGCGCGC	0.276
CATATAAA	0.0106
ATTTCCGG	0.264
TATTGCAA	0.19
TCGCGCAA	0.27
CGCACTAA	0.155
ATTGCTTA	0.176
AATATGTC	0.17
AGTAATAC	0.21
GGGCAACA	-0.0207
ATCTGGTG	0.0268

Sequence	PBM E-score
ATTAAAAC	0.108
ATCGGTAG	0.0904
CTGATTAA	0.362
GTAAATTA	-0.053
GAGCCCAC	-0.1
GAATTCGC	-0.0565
CAGCAACA	0.186
GATTGTAC	-0.082
AAAAGCGC	0.0216
CACAGCCG	0.0914
GTTAATCA	0.318
GTAATTAA	0.218
ATATTACA	0.347
GCTGACCA	0.252
CAATACTA	0.0552
CTAAGCGA	0.0774
CAGATGCC	-0.141
CGATCGCA	0.169
ATGAGCCA	0.107
AAACTCAT	0.253
CAAAGTAA	-0.00082
GATGACAC	0.0339
ACCGCGCG	0.225
CTTGGTAA	0.0981
ACGTCCGA	-0.0154

Sequence	PBM E-score
AGCAATCG	0.27
ACGCAGGG	-0.155
ACACAATC	0.0563
AATTTGTA	0.196
GCTTACCC	0.034
AAAATTTT	0.234
CCACTGTC	-0.0971
CTGGAGGA	-0.121
CAACCGCC	-0.23
ATGTAATG	0.281
CCGTCTAG	-0.128
GCGCTTAC	0.299
CGGGTGAC	-0.0446
ACGTTAAC	0.102
ATTTGATG	0.148
AATAGCGA	0.214
AGAGCGTG	-0.0848
AACGCCAT	-0.0315
AACATAAC	0.135
ACCTTTAG	-0.142
CAGACCCA	-0.175
ATGTAAGC	0.305
CAATATTC	0.0508
AGTCGGAA	0.0204
TAATATAA	0.332

Sequence	PBM E-score
AAATTTGG	0.075
AACTAGCC	-0.0573
ATATCAAG	0.251
AATAAATA	0.313
ATAATTAA	0.323
ATGAGTAA	0.286
ATTTATTA	0.186
ACACCCTG	-0.133
CTATTAAA	0.00283
CAGTAAGA	0.194
AGGGGGAA	-0.248
GGAACCGA	0.0676
AGTAGTGG	0.0582
CCTCGAAC	-0.0906
CAAGCTTA	0.159
GCCCCAGA	-0.158
CCAATCGA	0.105
AATATTTA	0.213
AGTGTTAA	0.255
AGTTAGTC	-0.0819
CAGGGAAA	-0.054
CCATGCAG	-0.0439
AGGTCAAC	0.00774
GATACACA	0.0908
ACATTATC	0.274

Sequence	PBM E-score
CGTGATTC	-0.021
CGCGTGAG	0.269
AATTACTC	0.239
GCTAGTCA	-0.0828
ATTCAATC	0.263
ATAACTAA	0.146
ACTAATCA	0.344
AAGCAGAG	-0.111
CCCACCCC	0.0432
ACCAAAAC	-0.0311
ATGCGCGC	0.238
GGAAATTA	0.208
GCATAAGA	0.108
GACAAGAA	0.0396
ATATATCC	0.297
GAACGTTC	-0.0713
TGCCGCCA	0.0461
GGTGCATA	0.00671
CTAATCGC	0.0731
GCTATCGA	-0.0158
ATGCGCAC	0.14
GCTTATCA	0.0614
TATAATAA	0.278
CGAGTGTA	-0.0885
ATAGCTAA	0.0748

Sequence	PBM E-score
GATACCCA	0.122
GCAATCCA	0.0441
AGCATCCA	-0.168
AATCGGAT	0.283
GGCGCTCA	0.149
ATCCGGAA	0.22
CATTACAC	0.0518
AGTCGACT	0.287
CGCGGATA	0.258
TATATAAA	0.23
AAATATGT	0.277
AACCCTCG	-0.0276
GCTTACTA	0.426
CATTAATC	0.153
CCTGGGGC	-0.343
AAAATTAC	0.072
ATGAACTA	0.0699
CATAGCGC	0.26
GTGACTAA	0.37
GAATCAAA	0.0378
ATGACTAG	-0.129
TGTCGCAA	-0.137
GGATCGAA	0.045
CTAAATTA	0.2
CTTATATA	0.331

Sequence	PBM E-score
ACCGAGAT	0.0127
CCTAATTA	0.156
AGTAATTC	0.23
CATTTATC	0.15
CATAACTC	-0.0187
ATAATTGA	0.149
AAATACTA	0.0416
GATAAATA	0.123
CAGTTACA	-0.00475
AGAAAATC	-0.0518
GATAATGA	0.167
ATGCTTGC	-0.14
GCTTACAA	0.308
CAACATAG	-0.073
TCCTCACA	-0.115
ATGACAAA	0.414
AATATCCC	-0.00553
GTCCGTTA	0.199
ACGAAAAT	0.189
AATTTTAC	0.282
ATCGTAAG	-0.0168
AAAATAAT	0.314
ATTTAATA	0.316
GTCTACGA	-0.0725
ATAAGAAA	0.209

Sequence	PBM E-score
AACACAGG	-0.0364
GCGGCTTA	0.227
ATACACTA	0.205
CCGATGGC	-0.118
AGATCAGG	-0.128
CCGCGAGA	-0.102
GGAATCGA	0.00927
ACTAATAC	0.301
AGTGTAGC	-0.0088
TAAAATAA	0.164
CAATTTGA	-0.0156
GTAGGAGA	-0.124
TATTAATA	0.339
ATCTAGGC	-0.102
AATTAATG	0.242
ACGAATTA	0.0763
GGTAATTA	0.186
AACGGGAC	-0.148
CTACCTAA	0.0375
CACTGTAA	0.00669
CTGCTGAA	0.0549
AAGCGCGG	-0.0419
ATTACATC	0.209
ACTGTTTG	-0.0907
ATGTCACG	0.0134

Sequence	PBM E-score
ATAAGCGG	0.0934
GTATAAAA	0.18
GGCGCACA	0.00969
CGAAGAGA	0.106
ATCCACTA	0.127
AACTAAAA	0.133
GACTAATA	0.372
ATTATTCA	0.26
ACGATCGG	0.0625
AACTAATG	0.283
CGCTATTA	0.253
ATAACAAA	0.312
ACCACCAA	-0.0937
GATCAACA	0.131
GGCGCTTA	-0.0696
TGCTGACA	0.334
CTACTTCA	-0.0482
AATTTGTC	0.31
ATCCGGGG	-0.0124
CTATTAAC	0.141
GGGAAGAC	-0.154
AGCAGCGG	-0.0904
CAATTCGA	-0.0688
TCGGGGAA	0.0236
GTTTATAA	0.264

Sequence	PBM E-score
CCAACTAG	0.0684
GAATGGTC	-0.0781
CCCTACAA	-0.14
ATAGATTG	0.0192
CATGCATA	0.156
ACTGACAA	0.264
ACAGCTGA	-0.0375
AACCAATG	0.109
TGTATAAA	0.028
ACAAATTA	0.295
ACCTCCGC	-0.116
CAAATTAA	0.207
ACGTGCGC	0.122
AAATTAAG	0.0523
CGGAACAA	0.29
CCAGATGA	-0.131
CAGGTTCA	-0.134
CGGGACTA	-0.22
GATGATTA	0.126
AGGACCCA	-0.22
CAGCTGTC	0.253
GCCTTCAA	0.0307
CTTCTGAA	0.0469
CGCACTTC	-0.184
ACAATAGA	-0.144

Sequence	PBM E-score
ATGCTCCG	-0.114
CGAAAAGA	0.28
ATATACTC	-0.0465
ATTTGTCC	0.253
CGGGTAGA	0.0106
AAACATAA	-0.131
AACGAAAG	0.0872
ATGTTAAC	0.0833
AAAGTCGA	-0.0137
GCGCCCAA	0.143
AGCTCGCC	-0.0374
ATGACGAA	0.145
GTACTAAA	0.054
AGTCCACA	-0.141
CCCCGCCC	0.114
AAGTATGG	0.00171
CTTAACAC	0.127
ACACTTTA	0.0868
AAGTCGAC	0.256
ATACATAA	0.12
ACGCATGA	0.0155
CATGCATC	0.148
CCTGCCCA	-0.0659
CTCGATTA	0.276
CTAACGGC	0.00942

Sequence	PBM E-score
GAATTCCA	0.117
ATGAATCA	0.0957
CCAGTCGG	-0.238
AATTCGTC	0.274
AATAAGAT	0.039
GGGACGAA	-0.108
AAGACAAG	0.0865
TGTGACAA	0.0395
ATATCAAT	0.253
GCTATATA	0.149
CCAATTGG	0.263
TGCTAGCA	0.263
AGTGTCTG	0.15
ACCGGAAA	0.135
AATTAATA	0.432
ACTGACCA	-0.105
CAACGCGA	0.157
CGTTATAA	0.163
GACTAATC	0.362
ACATCGAA	0.169
GCCTTATA	-0.0929
ATTATATC	0.0433
CTCTATAC	0.0205
AAACGATA	0.128
GAAATCGA	0.0829

Sequence	PBM E-score
TACTTATA	0.0796
CCCGCGCG	0.298
CCGGAGAC	0.036
AAGCTGAT	0.216
GGCACACC	-0.298
ATAAGCAC	0.208
ACGCCCAT	-0.0524
ACTACTAT	0.253
CGTCAGGC	-0.125
ATGCGCAG	-0.0137
AAATAAAG	-0.0232
ACATCATA	0.105
CGGCGCGC	0.258
ACCGCCTG	-0.142
GGCTTCCC	-0.0469
CTGACAAG	0.101
ATCGCGAC	0.195
ATTATCGG	0.0117
ATTCATCA	0.132
CAAACAAG	0.0295
CAACGCGG	0.0152
ATTTTATG	0.255
GAATGATA	0.223
CTTTATAA	0.101
GATGCAGA	0.146

Sequence	PBM E-score
ATCATAAT	0.144
ATTTTCCG	0.304
CGTATGGC	0.14
GGTCTCAA	-0.0801
CTCTGGGA	-0.252
ACTATTAC	0.149
AATCTAGG	0.00096
GCAATTGA	0.118
CACGGAAG	-0.00842
TATTATAA	0.185
ACTATTGG	0.025
ACTTCGCG	0.216
ATTATTTG	0.175
ATATATAC	0.317
AATCCGAC	0.00376
ACAAACAG	0.0175
ACCATCCG	-0.081
AATTTAAG	0.0522
AACTTGAC	0.0523
